{"source": "PubChem BioAssay AID1347426", "about": "(Functional Genomics Laboratory (NCATS/FGL), 2020)", "note": "The campaign covered roughly 31,000 sequences. About 1,400 (4.5%) were called active. Shown is part of a subset that was picked to be rich in actives. Values without a mark were called inactive.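 Rule for the calls: active = median seed-adjusted z-score above 1 or below -1; inactive = the rest.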"}
{"assay": "Novel Modifiers of Survival Motor Neuron (SMN) Protein: Gene Identification via Genome-wide siRNA Screen;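 note: luminescence tracks full-length SMN protein made from the SMN2 reporter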", "conditions": "HEK293T SMN2-luciferase reporter, siRNA knockdown, 72 h; actives lie on both sides", "procedure,_shortened": "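Genome-wide siRNA screen (10418 genes, 3 siRNAs each, 1 pmol per well) by reverse transfection in HEK293T cells stably carrying an SMN2-luciferase reporter; luminescence after 72 hours, normalized to negative-control siRNA, log10-transformed, MAD-scored.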"}
{"sequence": "UGAACGCAGUCAUCCGGAATT against MAPK15", "median seed-adjusted z-score": 0.0724}
{"sequence": "GUCCGGUGUUUGAACCUGATT against ABHD2", "median seed-adjusted z-score": "-1.21 (active)"}
{"sequence": "GCAACCACCUAUAUCCUCATT against P2RY10", "median seed-adjusted z-score": -0.432}
{"sequence": "CCAUCUUCACUGACGAGCATT against GSC", "median seed-adjusted z-score": 0.17}
{"sequence": "GCUACGAGUUUACUAUCUUTT against TNIK", "median seed-adjusted z-score": 0.154}
{"sequence": "GGAUAUAACGAGAAUGUCUTT against MED27", "median seed-adjusted z-score": "-1.62 (active)"}
{"sequence": "UGAUGAACUCGGAAAUGCATT against PPAPDC1A", "median seed-adjusted z-score": 0.634}
{"sequence": "GGACUCACCAAAUAGAUCATT against ZNF818", "median seed-adjusted z-score": -0.223}
{"sequence": "GGACAAGAAUUUUGCCUUUTT against U2AF2", "median seed-adjusted z-score": "2.14 (active)"}
{"sequence": "CCCAAGAACUGCUACGUCATT against SMPD2", "median seed-adjusted z-score": -0.406}
{"sequence": "GGACUUGGAUUCGAGGAUATT against COL15A1", "median seed-adjusted z-score": 0.161}
{"sequence": "GCCCUUGCCUUAUUGCUGATT against MED20", "median seed-adjusted z-score": "-1.66 (active)"}
{"sequence": "GAACCUAUCUGAUCGGCAATT against RFX3", "median seed-adjusted z-score": 0.17}
{"sequence": "GCAGUGAUCUAGUCUCUUUTT against GLRX", "median seed-adjusted z-score": -0.0561}
{"sequence": "CGGCAACUUCAAUAACAGUTT against LPHN1", "median seed-adjusted z-score": "-1.03 (active)"}
{"sequence": "GGAGGACGGCUUCUACGAATT against KCNJ9", "median seed-adjusted z-score": -0.0832}
{"sequence": "CGGUAUGCCUGUGACGACATT against FCER2", "median seed-adjusted z-score": "-1.75 (active)"}
{"sequence": "GCAUUUCGCUGUACAAGUUTT against IPO4", "median seed-adjusted z-score": -0.0188}
{"sequence": "GUUUGAGUGUGACACCUGUTT against ZNF71", "median seed-adjusted z-score": -0.0193}
{"sequence": "AGGCCUAUAUUGAAGGAGATT against DGKG", "median seed-adjusted z-score": 0.227}
{"sequence": "GCUCUGUAAUAGUCGACUATT against TOPBP1", "median seed-adjusted z-score": 0.0888}
{"sequence": "CUAUCAGGGAAAUUACGUATT against ZNF713", "median seed-adjusted z-score": -0.0652}
{"sequence": "GCAGCUCCGAAUUCAGGAATT against TFE3", "median seed-adjusted z-score": -0.0442}
{"sequence": "GAAAAUGUGGGAUCAAGAATT against COQ7", "median seed-adjusted z-score": 0.159}
{"sequence": "GCAACUCCAGCCUAAUUAATT against ZNF792", "median seed-adjusted z-score": 0}
{"sequence": "GAGCAAAUCAAAGAACUAATT against TSC22D1", "median seed-adjusted z-score": 0}
{"sequence": "GGACUAUGCAAAGAAUCUATT against RPS6KB1", "median seed-adjusted z-score": "1.4 (active)"}
{"sequence": "CGUGAUCUCAAGUCCAACATT against MAP3K11", "median seed-adjusted z-score": 0.773}
{"sequence": "GAUGAUCAGCUAUGAAAAATT against ZNF780A", "median seed-adjusted z-score": 0.298}
{"sequence": "AGCUUUCUUGAGCACCUGATT against LRRC32", "median seed-adjusted z-score": 0.0464}
{"sequence": "GGUGAAUCAUUUGAACUGATT against RCL1", "median seed-adjusted z-score": 0.0807}
{"sequence": "GCAGAUAUCUGAUAGCCCUTT against PPA2", "median seed-adjusted z-score": -0.497}
{"sequence": "GAAACAUCUGGUGCUAUUATT against KREMEN2", "median seed-adjusted z-score": -0.0883}
{"sequence": "GCCUUCACGUCUGAACAUATT against GAD2", "median seed-adjusted z-score": 0.0588}
{"sequence": "GAGUGUGACUGGUAAAGUUTT against SMNDC1", "median seed-adjusted z-score": "-1.54 (active)"}
{"sequence": "CCAGGUGAAAUGUCAACUATT against HERC5", "median seed-adjusted z-score": -0.422}
{"sequence": "CAUUCGCUCUCAUACUGGATT against CTCF", "median seed-adjusted z-score": -0.0821}
{"sequence": "UUACAUUGAUUACACUGGATT against RBM24", "median seed-adjusted z-score": 0.0471}
{"sequence": "GGAGUUUGCGUUUGAGGUATT against PLCD1", "median seed-adjusted z-score": -0.0473}
{"sequence": "CAGUGGAUCUAUAUGAACATT against KIT", "median seed-adjusted z-score": -0.686}
{"sequence": "CUGCAGAUCUUGUGACAGATT against IMPA2", "median seed-adjusted z-score": 0.0513}
{"sequence": "GAUCAGGUGCUGUUCCAUATT against DGAT2L3", "median seed-adjusted z-score": 0.247}
{"sequence": "GGGUAGGUGAUAUCCAUAUTT against ZBTB5", "median seed-adjusted z-score": 0.314}
{"sequence": "GCUAAUCAUUGAGUAUGCATT against KLHL10", "median seed-adjusted z-score": 0.0708}
{"sequence": "GCUCAGUAUUUAAACAUCATT against COL9A2", "median seed-adjusted z-score": 0.0208}
{"sequence": "GCACCAUAGUGACACUGAATT against IFNAR2", "median seed-adjusted z-score": -0.219}
{"sequence": "GACUCUGAGUAUAAAGUGATT against BARHL1", "median seed-adjusted z-score": 0.397}
{"sequence": "GGCUUCACCUAAAAACGUATT against BRCA2", "median seed-adjusted z-score": 0}
{"sequence": "GAUGGAAGAUGGAACGGUUTT against CDC42BPA", "median seed-adjusted z-score": 0.257}
{"sequence": "GUCUUAGAAUGUGAACGUATT against CCNL1", "median seed-adjusted z-score": "-1.26 (active)"}
{"sequence": "GAGAAAAUCUAUAUCCGGATT against NR2C2", "median seed-adjusted z-score": -0.498}
{"sequence": "CCGUCACUGAAGUCAAUAATT against CACNA1F", "median seed-adjusted z-score": 0.22}
{"sequence": "GAGUCACUUCUAAUAAACATT against FOLR2", "median seed-adjusted z-score": -0.0835}
{"sequence": "CAAUGACUAUGAAUAAGUATT against SLC9A2", "median seed-adjusted z-score": "-1.02 (active)"}
{"sequence": "ACAAUUAUUGGAAAGAGAATT against SPRYD5", "median seed-adjusted z-score": 0.151}
